About 10,000 (3%) of roughly 330,000 compounds were called active. For the sample, actives were picked, then their nearest neighbours and some compounds at random. Unmarked numbers belong to inactive results.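 How the source made its calls: active means inhibition of at least 50% at 8 µM in the primary screen; inactive means the rest.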
target: Protein Mdm4 (Homo sapiens) + E3 ubiquitin-protein ligase Mdm2 (Homo sapiens) (UniProt O15151+Q00987); assay: inhibitors of human Mdm2-MdmX association, primary screen, cell-based, luminescence, split luciferase, SaOS-2, uHTS (AID 485346); conditions: SaOS-2 split-luciferase Mdm2/MdmX complementation, at 8 µM, stronger effect = higher value
Sequence (O15151 whole entry, looked up): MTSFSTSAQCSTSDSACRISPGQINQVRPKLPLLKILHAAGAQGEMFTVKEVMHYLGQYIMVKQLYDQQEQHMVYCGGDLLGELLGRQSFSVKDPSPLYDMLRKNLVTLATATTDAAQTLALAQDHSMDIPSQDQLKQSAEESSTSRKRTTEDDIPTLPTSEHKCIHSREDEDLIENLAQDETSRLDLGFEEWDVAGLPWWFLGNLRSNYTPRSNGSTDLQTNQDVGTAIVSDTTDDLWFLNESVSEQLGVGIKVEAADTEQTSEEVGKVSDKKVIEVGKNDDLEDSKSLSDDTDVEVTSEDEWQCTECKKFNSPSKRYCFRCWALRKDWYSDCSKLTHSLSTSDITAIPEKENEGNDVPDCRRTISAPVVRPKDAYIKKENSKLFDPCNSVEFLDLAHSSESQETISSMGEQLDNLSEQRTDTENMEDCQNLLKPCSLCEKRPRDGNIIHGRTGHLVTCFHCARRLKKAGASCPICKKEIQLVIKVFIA
Sequence (Q00987 whole entry, looked up): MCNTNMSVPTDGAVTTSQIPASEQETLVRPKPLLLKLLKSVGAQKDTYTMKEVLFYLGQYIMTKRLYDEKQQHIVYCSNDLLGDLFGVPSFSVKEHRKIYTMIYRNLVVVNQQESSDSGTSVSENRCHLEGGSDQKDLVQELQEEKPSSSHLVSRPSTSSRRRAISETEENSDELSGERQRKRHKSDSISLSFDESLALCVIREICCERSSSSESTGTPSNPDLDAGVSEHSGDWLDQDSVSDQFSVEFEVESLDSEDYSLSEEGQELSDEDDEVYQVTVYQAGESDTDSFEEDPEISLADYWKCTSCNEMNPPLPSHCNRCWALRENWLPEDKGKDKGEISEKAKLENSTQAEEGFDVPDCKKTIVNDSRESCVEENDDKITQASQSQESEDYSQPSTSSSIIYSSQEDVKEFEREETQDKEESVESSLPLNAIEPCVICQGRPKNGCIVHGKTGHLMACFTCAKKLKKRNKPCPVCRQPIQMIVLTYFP

Row | Compound | inhibition
1 | NC(=O)C(Cc1ccccc1)NC(=O)C12CC3CC(CC(C3)C1)C2 (configuration not stated) | 2.27%
2 | CNC(=O)NC(=O)C(OC(=O)c1cccc(S(=O)(=O)N2CCCCC2)c1)c1ccccc1 (configuration not stated) | -21.4%
3 | CCOc1ccc(CN2CCC(n3nccc3NC(=O)C3CC3)CC2)cc1CO | 20%
4 | COc1cc(NC(=O)c2cncc(-c3ccc(C#N)cc3)c2)cc(C(=O)Nc2cccc(C(F)(F)F)c2)c1 | 59.6% (active)
5 | COc1cc2c(cc1NC(=O)COC(=O)/C=C/c1ccccc1)oc1ccccc12 | 51.9% (active)
6 | Cc1ccc(C(=O)NNC(=O)c2cccs2)cc1 | -2.54%
7 | CCN(CC)CCn1cnc2c1c(=O)n(CCOC(=O)c1cc(OC)c(OC)c(OC)c1)c(=O)n2C | 11.6%
8 | O=C(CCCN1C(=O)/C(=C/c2cccs2)SC1=S)Nc1ccc(O)cc1 | 62.6% (active)
9 | Cc1ccccc1NC(=O)CSc1nc2ccc(Nc3nc(N4CCOCC4)nc(N4CCOCC4)n3)cc2s1 | 80.5% (active)
10 | CC(=O)NC12CC3CC(C1)CC(C(=O)N1CCN(S(=O)(=O)c4cccs4)CC1)(C3)C2 | 14.8%
11 | COc1cc(/C=C2/SC(=S)N(Cc3ccccc3)C2=O)cc(OC)c1O | 11.8%
12 | COc1ccc(CCNCC(O)Cn2ccc3ccccc32)cc1OC (configuration not stated) | 11.5%
13 | COc1ccc(S(=O)(=O)N2CCCC2CNC(=O)C(=O)NC2CC2)cc1 (configuration not stated) | 5.26%
14 | COc1ccc(S(=O)(=O)Nc2ccc3c(c2)OCO3)cc1Cl | 8.27%
15 | Cc1cc(C)c2nc(N(CCN(C)C)C(=O)/C=C/c3cccs3)sc2c1 | 47.5%
16 | O=C(NCCN1CCOCC1)c1cc(Sc2cccc(Cl)c2)nc2ccccc12 | -2.97%
17 | Cc1ccc(-c2ccc(=O)n(CC(=O)NCCCN3CCCCC3)n2)cc1 | 2.15%
18 | CN(Cc1cccs1)C(=O)Cc1c[nH]c2ccccc12 | -16.7%
19 | Cc1nc(-c2ccc(Cl)cc2)sc1C1(C)CC(c2ccc(Br)cc2)=NO1 (configuration not stated) | 4.57%
20 | CCCCC(O)(CCCC)C(=O)NN(C(=O)CCl)c1ccccc1 | 87.3% (active)
21 | Brc1ccc(CN2CC[C@H]3C=CCc4cccc(c43)C2)cc1 | 3.41%

Row | Compound | inhibition
22 | Cc1ccc2c(C)c(C(=O)N(C)CCC3CCCCO3)oc2c1C (configuration not stated) | 27.9%
23 | Cc1cccc(C(=O)Nc2ccc(Oc3cnccn3)cc2)c1 | -15.7%
24 | CC(NC(=O)COC(=O)c1ccc2ccccc2n1)c1ccccc1 (configuration not stated) | -14.1%
25 | Cc1ccc(CSc2nc3[nH]ncc3c(=O)[nH]2)cc1 | -38.4%
26 | CCOc1cnc(C(=O)NNC(=O)c2ccccc2Br)o1 | -14.2%
27 | Cc1c(C(=O)NCCN2CCOCC2)sc2nc(-c3ccc(F)cc3)cn12 | 7.76%
28 | CCOC(=O)CC(=O)CSc1nc(-c2ccccc2)cc(-c2ccc(Cl)cc2)c1C#N | 17%
29 | CC(=O)NNc1cc(=O)c2c(=O)n(C)c(=O)n(C)c2[nH]1 | -7.44%
30 | O=C(Nc1ccc2sc3ccccc3c(=O)c2c1)c1ccccc1Cl | -48%
31 | CCSc1nc(=S)n(CC)c(C)c1C(C)=O | 14.7%
32 | NS(=O)(=O)c1ccc(CNC(=O)c2cccc(S(=O)(=O)N3CCc4ccccc43)c2)cc1 | 27.6%
33 | CCOc1ccccc1C(=O)NC1CC2CCCC(C1)N2Cc1ccccc1 (configuration not stated) | -3.94%
34 | Cc1cc(NCc2cccnc2)no1 | 0.68%
35 | COc1ccc(S(=O)(=O)Nc2ccc3cn[nH]c3c2)cc1[N+](=O)[O-] | 0.751%
36 | Cn1c(C(=O)NCCc2ccsc2)cc2c(=O)n(C)c3ccccc3c21 | -6.58%
37 | CCC(=O)NCc1cc(-c2nn(C)c(=O)c3ccccc23)ccc1OC | 20.9%
38 | COc1ccc(S(=O)(=O)N(CC(=O)N/N=C/c2ccccc2C(=O)O)c2ccccc2OC)cc1 | -6.42%
39 | COc1ccccc1C1CC(=O)n2c(nc(-c3ccccc3)c2-c2ccccc2)S1 (configuration not stated) | -21.8%
40 | CCN(CC(=O)NCCCN1CCOCC1)S(=O)(=O)c1cc(Cl)ccc1Cl | 20.3%
41 | COc1ccc(/C=C/c2nnc(NC(=O)C(C)C)s2)cc1 | 18.7%
42 | COc1ccc(C)cc1NC(=O)c1cc(-c2ccccc2)nc2c1cnn2C(C)C | 11.5%

Row | Compound | inhibition
43 | CC(C)c1cc(C(=O)O)n[nH]1 | 5.75%
44 | CC(C)C(=O)Nc1cccc(C(=O)Nc2ccc3c(c2)OCO3)c1 | -105%
45 | CN(C)CCCN(C(=O)c1ccc(S(=O)(=O)N2CCCCCC2)cc1)c1nc2cc3c(cc2s1)OCCO3 | 52.3% (active)
46 | COc1ccc(CN2CN(C3CCCC3)CSC2=S)cc1 | 34.2%
47 | CCCCc1nc2ccccc2c(=O)n1NC(=O)c1c(O)c2cccc3c2n(c1=O)CC3 | 27%
48 | CCN1C(=O)c2cccc3c(S(=O)(=O)Nc4ccccc4O)ccc1c23 | 62.5% (active)
49 | O=C(/C=C/Sc1ncn[nH]1)c1ccc(Cl)cc1 | 97.6% (active)
50 | O=C(/C=C/c1ccc(Cl)cc1)Nc1ccc(Br)cn1 | 77.5% (active)
51 | COc1ccccc1N1CCN(S(=O)(=O)c2ccc(Cl)cc2)CC1 | 0.916%
52 | O=C(Nc1ccccc1Cc1ccccc1)c1ccc2c(c1)SC1=NS(=O)(=O)CCN12 | 20.2%
53 | O=C(COc1ccccc1F)Nc1nc(-c2ccccn2)cs1 | 72.2% (active)
54 | C=C(C)COc1ccc(-c2ncncc2-c2ccc(OC)cc2)c(O)c1 | 29.3%
55 | CC(Oc1cccc(Cl)c1)C(=O)NC1CC(C)(C)NC(C)(C)C1 (configuration not stated) | 12.5%
56 | CC(C)CC(NC(=O)C1CCCN1C(=O)[C@@H](C)NC(=O)OCc1ccccc1)C(=O)NCC(N)=O (some centres not stated) | -21.6%
57 | COc1ccc(/C=C2\SC(=S)N(CCC(=O)Nc3ccccn3)C2=O)cc1OC | 76.7% (active)
58 | OCC1(CCOc2ccccc2)CCN(Cc2cn[nH]c2-c2ccccc2)CC1 | 12.6%
59 | C=CCn1c(SCC(=O)NC)nnc1C12CC3CC(CC(C3)C1)C2 | 10.2%
60 | OCCCNc1nccc(-c2cc(Nc3cccc(Cl)c3)ncn2)n1 | 100% (active)
61 | Cc1ccc2nc3c(cc(C(=O)NCCc4ccccc4)c(=N)n3CC3CCCO3)c(=O)n2c1 (configuration not stated) | 27.8%
62 | CSc1nc2ccc(NC(=O)c3c(F)cccc3F)cc2s1 | -79.2%
